JMJD2A Tudor = inhibitors of human JMJD2A Tudor domain | AlphaScreen JMJD2A-Tudor / H3K4me3 peptide binding | O75164 | 390,000 compounds, 4.4% hits | Potency, µM (doses to about 114 µM), without a hit: top-dose activity change, negative = inhibition, actives largely listed as inhibitors | AID 504339; further: on the % scale 0 is the no-effect control and ±100 the full control effect; nearly all actives have a fitted effect of over 50% in size
Sfp PPTase inh = blocks B. subtilis Sfp PPTase activity; 310,000 compounds, 3.5% hits; Potency, µM, for inactives: largest response in the series, negative = inhibition, most hits filed as inhibitors; Biochemical Sfp PPTase activity, qHTS; AID 1490; Q9F4F7;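 further: the enzyme is Sfp with the accession as filed and its product quenches rhodamine fluorescence; 0% = enzyme reaction without inhibitor and -100% = no enzyme wells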
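After 15 min at room temperature with compound, 15 nM Sfp received 5 uM rhodamine-CoA plus 12.5 uM BHQ-2-ybbR (50 mM Hepes pH 7.6, 10 mM MgCl2). Rate came from the fluorescence difference over 30 min, ex 525/em 598 nm.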
HP1b binding inh = inhibitors of HP1-beta chromodomain binding to methylated histone tails. P83916. AlphaScreen HP1-beta / biotin-H3K9me3 peptide binding. Potency, µM (titrated, usually from 114 µM), for the others: top-dose activity change, negative = inhibition, most hits filed as inhibitors. 390,000 compounds, 0.56% hits. AID 540317; further: nearly all actives have a fitted effect of over 70% in size
Target sequence (P83916 whole entry, looked up): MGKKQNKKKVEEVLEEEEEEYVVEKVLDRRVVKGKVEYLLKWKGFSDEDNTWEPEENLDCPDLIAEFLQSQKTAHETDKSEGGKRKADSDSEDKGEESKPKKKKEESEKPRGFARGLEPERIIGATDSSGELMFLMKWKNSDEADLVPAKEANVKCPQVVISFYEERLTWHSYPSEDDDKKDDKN
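HP1-beta protein (50 nM final) preincubated 30 min at room temperature with biotinylated H3(1-18)K9me3 peptide (50 nM) in PBS pH 7.4, 0.01% Tween-20, then compound added for 30 min. AlphaScreen streptavidin donor/nickel chelate acceptor beads (10 ug/mL final), 30 min dark, luminescence read.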
G9a inh = inhibitors of human histone lysine methyltransferase G9a | Q96KQ7 | G9a H3K9 monomethylation, AlphaScreen, 2 h | Potency, µM (titrated, usually from 102 µM), inactives show at the highest dose activity, negative = inhibition, usual class: inhibitors | 350,000 compounds, 8.8% hits; further: on the % scale 0 is the no-effect control and ±100 the full control effect; nearly all actives have a fitted effect of over 75% in size
Target sequence (Q96KQ7 913-1193 limits assumed): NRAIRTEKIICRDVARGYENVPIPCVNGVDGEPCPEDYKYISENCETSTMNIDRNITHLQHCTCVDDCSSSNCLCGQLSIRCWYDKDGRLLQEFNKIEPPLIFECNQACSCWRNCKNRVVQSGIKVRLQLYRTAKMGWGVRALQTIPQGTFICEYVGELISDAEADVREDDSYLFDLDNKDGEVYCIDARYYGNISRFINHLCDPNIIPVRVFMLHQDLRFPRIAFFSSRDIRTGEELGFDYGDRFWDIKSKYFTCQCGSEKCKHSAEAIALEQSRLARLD
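G9a (20 nM) preincubated 15 min RT with compounds, then 500 nM biotinylated H3K9 peptide and 20 uM SAM added; 2 h RT reaction. Monomethyl-H3K9 product detected by AlphaScreen with anti-H3K9me1 antibody, streptavidin donor and anti-rabbit IgG acceptor beads.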
BAZ2B inh = BAZ2B (human) inhibition | Q9UIF8 | AlphaScreen BAZ2B-H3K14Ac peptide displacement | Potency, µM (series often up to 114 µM), without a hit: top-dose activity change, negative = inhibition, hits mostly inhibitors | 360,000 compounds, 4.4% hits | AID 504333; further: on the % scale 0 is the no-effect control and ±100 the full control effect; nearly all actives have a fitted effect of over 60% in size
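BAZ2B (50 nM) with biotin-H3(5-23)K14Ac peptide (50 nM) in PBS pH 7.4, 0.01% Tween-20, preformed 30 min, then compound 30 min at room temperature; top concentration 110uM. AlphaScreen streptavidin donor/nickel chelate acceptor beads (10 ug/mL final), 20 min dark, signal read.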
L3MBTL1 block = blocks human L3MBTL1 | Q9Y468 | Potency, µM (highest dose often 57.1 µM), inactives show at the top dose activity, negative = inhibition, hits mostly inhibitors | AlphaScreen L3MBTL1–H3K9me1 peptide binding | AID 485360 | 230,000 compounds, 0.66% hits; further: on the % scale 0 is the no-effect control and ±100 the full control effect; nearly all actives have a fitted effect of over 60% in size
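First, the protein-peptide complex forms for 30 min at room temperature (L3MBTL1 50 nM, biotinylated H3K9me1 peptide 75 nM). Next, compounds are pin-transferred and incubated 30 min. Finally, AlphaScreen beads are added and read after 30 min.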
An asterisk follows results filed as active; ? = inconclusive; . = no result given; ! = not active in a repeat; [ ] = another dose, or the depositor's remark. Only some compounds are listed: those with a hit (about 12% of all), similar ones and a draw of the others. The call rests on the fitted dose curve; in most records, active means well fitted curve in the direction sought with a large enough effect; inconclusive means small, poorly fitted or top-dose-only effect, or another doubt; inactive means no such curve, though single readings can be large; an effect the other way counts as inactive or inconclusive. Potency means the concentration at half of the fitted maximal effect.

SMILES	JMJD2A Tudor	Sfp PPTase inh	HP1b binding inh	G9a inh	BAZ2B inh	L3MBTL1 block
CC1CCN(C(CC(=O)c2ccccc2)C(=O)c2ccccc2)CC1 (stereo unspecified)	20µM*	.	?	.	.	.
C[C@H]1O[C@@H](O[C@H]2[C@@H](O)C[C@H](O[C@H]3[C@@H](O)C[C@H](O[C@H]4CC[C@]5(C)C6CC[C@]7(C)[C@@H](C8=CC(=O)OC8)CC[C@]7(O)C6CC[C@@H]5C4)O[C@@H]3C)O[C@@H]2C)C[C@H](O)[C@@H]1O (stereo partly specified)	.	-2%	.	.	.	.
CCOc1ccc(Cc2c(O)[nH]c(=O)[nH]c2=O)cc1	-12%	20µM*	47%	?	6%	-29%[11.4 µM]
COc1ccccc1N1CCN(Cc2ccccc2)CC1	20µM*	?	?	7%[0.501 µM]	35µM*	-1%[2.29 µM]
CN1CCN(c2ncc3ncc(=O)n(C)c3n2)CC1	.	-9%	.	-3%[0.501 µM]	.	.
CC(=O)N(C)CC#CCN1CCC(O)CC1	32µM*	.	1%	.	.	.
CCc1nnc(NC(=O)CSc2ccc(-c3ccco3)nn2)s1	9%	28µM*	17%	22µM*	50µM*	.
O=C(/C=C/c1ccc2c(c1)OCO2)c1c(O)n(CCC2=CCCCC2)c(=O)[nH]c1=O	-11%	-3%	14%	11µM*	9%	0%
O=C(NCc1c(-n2cccc2)sc2c1CCCC2)Nc1cccc(C(F)(F)F)c1	-8%	.	51%	-36%[59 µM]	-18%	.
OCc1cnc[nH]1	?	17%	10%	12µM*!	-24%	4%
Cn1c(O)c(N=Nc2ccc(S(=O)(=O)N3CCOCC3)cc2)c(=O)n(C)c1=O	-28%	2%	-2%	?	-22%	-6%
CNc1ccc2oc(C[C@H]3O[C@@]4(CC[C@H]3C)O[C@H]([C@H](C)C(=O)c3ccc[nH]3)[C@H](C)C[C@H]4C)nc2c1C(=O)O	?	-14%	17%	-20%[59 µM]	-10%	.
CN(C)c1ccc(CN2CCc3nc(N4CCN(c5ccccn5)CC4)ncc3C2)cc1	35µM*	.	28µM*	?	25µM*	.
N#CCCN	.	.	.	-17%[59 µM]	.	.
CC(N)(COP(=O)(O)Oc1ccccc1)C(=O)O (stereo unspecified)	.	?	.	27%[59 µM]	.	.
Fc1ccc(CNCCc2ccccc2)cc1	22µM*	-20%	?	?	.	12%
Cc1ccc(-n2nc(C)c(C3C(C#N)=C(N)Oc4c3c(=O)oc3ccccc43)c2Cl)cc1 (stereo unspecified)	.	0%	.	1%[59 µM]	2%	-10%
CN1CCc2c(c(N3CCCCC3)nc3n[nH]c(N)c23)C1	-8%	7%	19%	19%[12.7 µM]	9%	-4%
O=[N+]([O-])c1ccc(O)c([N+](=O)[O-])c1	?	6%	18%	-49%[2.33 µM]	.	.
CCCCCCCCCC[Si](C)(C)CCC(=O)NC(Cc1ccc(C)cc1)c1ccccc1 (stereo unspecified)	.	.	.	43%[59 µM]	.	.
O=C(O)/C=C\C(=O)Nc1ccc(Oc2ccc(Br)cc2)cc1	-14%	9%	35%	?	50µM*	-4%
CCCCC/C=C\C/C=C\CCCCCCCCCC(=O)NCCc1ccc(O)c(O)c1	.	14%	.	.	.	.
c1ccc(CN2CCC3(CCNCC3)CC2)cc1	.	-12%	.	-28%[12.7 µM]	.	.
O=C(CN1CCCCC1)c1ccc(OC(F)F)cc1	-21%	4%	40%	?	-29%	13%
O=C(O)Cn1cc(C=C2C(=O)NC(=O)NC2=O)c2ccccc21	-18%	4%	40%	19%[2.33 µM]	-2%	.
SMILES	JMJD2A Tudor	Sfp PPTase inh	HP1b binding inh	G9a inh	BAZ2B inh	L3MBTL1 block
CCOC(=O)c1c(C)c(P(=S)(N2CCOCC2)N2CCOCC2)n(C)c1C	-25%	32µM*	?	6.3µM*	?	-5%
Fc1ccccc1N1CCN(Cc2ccc3c(c2)OCO3)CC1	3.5µM*	?	?	7.9µM*	35µM*	-1%
c1cncc(CNC2=NCCCCC2)c1	-12%	8%	4%	?	79µM*	-8%
Oc1cccc2nc3ccccc3nc12	?	-15%	-29%	28µM*	?	-9%
O=[N+]([O-])c1ccc(N2CCCC2)c(F)c1Br	-18%	10%	8%	?	-32%	-18%
Clc1ccc(C(c2ccc(Cl)cc2)n2cc[n+](CC(OCc3ccc(Cl)cc3Cl)c3ccc(Cl)cc3Cl)c2)cc1 (stereo unspecified)	50µM*	?	0%	18µM*!	-38%	5%
CCCCC(=O)N/N=C/c1c(O)n(CCc2ccccc2)c(=O)[nH]c1=O	79µM*	8%	14%	7%[12.7 µM]	?	-23%
COC(=O)CCCCC1SCC(NC(=O)c2ccccc2)C1Cl (stereo unspecified)	-12%	0%	36%	-41%	79µM*	-11%
O=C(Cn1cc(C=C2C(=O)NC(=O)NC2=O)c2ccccc21)NCC1CCCO1 (stereo unspecified)	-1%	8%	17%	-19%	-20%	.
Oc1cc2c(cc1O)[C@H]1c3ccccc3CNC1CC2 (stereo partly specified)	.	.	.	0.5µM*	.	.
Cc1ccc(/C=C2/C(=O)NC(=O)N(Cc3ccc(F)cc3)C2=O)o1	.	35µM*	.	.	-16%	.
CN1CCN(c2ccc(N)cc2Cl)CC1	?	?	28µM*	40µM*	?	.
CC1CCC(NCC(O)c2ccccc2)CC1 (stereo unspecified)	-13%	16%	37%	7%	-3%	.
Cc1noc(C)c1C(=O)N1CCC[C@@]2(CCN(CC(C)C)C2)C1	.	24%	.	0%[12.7 µM]	.	.
CC(C)[N+](C)(C)CC(O)CN(c1ccccc1)c1ccccc1 (stereo unspecified)	?	10%	8%	-4%	-6%	-1%
Cc1ccccc1CN1CCN(c2ccc(Cl)cc2)CC1	4µM*	50µM*	-12%	13µM*	?	13%
CC(N)Cc1cn(Cc2ccccc2)c2ccccc12 (stereo unspecified)	79µM*	5%	-22%	?	-30%	-1%
Cc1ncc(C[n+]2csc(CCOP(=O)(O)O)c2C)c(N)n1	.	14%	.	?	.	.
CC(C)(C)CC(C)(C)c1ccc(O)cc1	.	28%	.	.	.	.
COc1ccc(CCNC(=O)CCc2c(C)nc3c(-c4ccc(F)cc4)c(C)nn3c2C)cc1OC	-9%	.	48%	16%[59 µM]	-25%	.
CCN(C[C@H]1N[C@@](CC)(C(=O)OC)[C@H]2C(=O)N(Cc3ccccc3)C(=O)[C@@H]12)S(=O)(=O)c1ccc(C)cc1	-16%	.	49%	.	.	3%
Nc1c(C(=O)Nc2ccc(Br)cc2F)sc2nc3c(cc12)N1CCC3CC1	?	.	40%	?	-3%	.
